This note sets out measurements from PubChem BioAssay.

Values without a mark were called inactive.

Chain of Homeobox protein Hox-A13 (Mus musculus) (Q62424 whole entry, looked up): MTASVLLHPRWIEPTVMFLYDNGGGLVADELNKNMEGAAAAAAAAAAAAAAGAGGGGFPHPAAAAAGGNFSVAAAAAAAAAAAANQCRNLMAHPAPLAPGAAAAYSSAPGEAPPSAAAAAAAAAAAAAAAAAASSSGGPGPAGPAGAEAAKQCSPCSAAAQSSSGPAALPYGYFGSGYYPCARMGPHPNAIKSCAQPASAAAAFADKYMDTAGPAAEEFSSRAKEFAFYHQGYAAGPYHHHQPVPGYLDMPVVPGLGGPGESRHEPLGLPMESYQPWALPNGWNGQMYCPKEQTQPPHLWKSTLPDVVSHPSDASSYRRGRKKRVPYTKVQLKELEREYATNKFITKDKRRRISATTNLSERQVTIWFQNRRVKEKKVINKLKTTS

The test concerns the target Homeobox protein Hox-A13 (Mus musculus) (UniProt Q62424). Description: inhibitors of HoxA13-DNA binding, primary screen, biochemical, fluorescence polarization, labeled oligonucleotide (AID 1185). Particulars: 15 min, higher = more signal, called active from +8 up or from −8 down. For orientation: In fluorescence polarisation assays a small probe gives low polarisation when free and higher when bound to something large.
With `COC(=O)[C@@]1(Cc2ccc(F)cc2)[C@H]2c3cc(C(=O)N4CCCC4)n(CCSCCO)c3C[C@H]2CN1C(=O)c1ccccc1`, the z-score is -4.82.
As for `C[N+](C)(C)CCCC[C@@H]1NC(=O)[C@H]2C[C@@H](C(=O)NCCCCCN)[C@@H](c3ccc(O)cc3)N2C1=O`, the z-score was -1.12.
To `COc1c(C)cc(-c2cc3c(c(CCc4ccccc4)n2)[Si](C(C)C)(C(C)C)O[C@H]3c2ccccc2)cc1C` belongs 1.6.
`C=CCOC(=O)[C@H]1[C@@H]2C(=O)O[C@@H](c3ccccc3)[C@@H](c3ccccc3)N2[C@@H](c2ccc(OCCOC(=O)[C@H]3C[C@H]4C(=O)NCC(=O)N4[C@H]3c3ccc(O)cc3)cc2)[C@]12C(=O)Nc1ccccc12`: the z-score is -0.844.
In the case of `CCCCCCc1nc(Cc2cc(OC)c(OC)c(OC)c2)c(C)c2c1[Si](C(C)C)(C(C)C)OC2`, the z-score is -1.45.
In the case of `CC[C@H]1C2=C3C(CC[C@H]4C(OCc5ccc(F)cc5C(F)(F)F)OC[C@](C)([C@@H]34)N(C(=O)OC(C)(C)C)C2)C(COC(C)=O)C1COC(C)=O` (stereo partly specified), the z-score is -3.07.
The figure for `COCCOC(=O)N1C(=O)[C@@]2(c3cc(C#CCC(C(=O)OC)C(=O)OC)ccc31)[C@H](C(=O)N1CCc3cc(OC)c(OC)cc3C1)[C@H]1C(=O)O[C@H](c3ccccc3)[C@H](c3ccccc3)N1[C@@H]2c1ccccc1OCCO` is 0.96; for `C=C[C@@H](CO)NS(=O)(=O)c1ccc(Br)cc1` it is 0.553.
For `[N-]=[N+]=NCc1ccccc1[C@H]1OC(c2ccc(OCCCO)cc2)=N[C@@]1(Cc1ccccc1N=[N+]=[N-])C(N)=O`, the z-score is -6.25.
To `COCCCNC(=O)[C@@]1(CCC(=O)OC(C)(C)C)N=C(c2ccc(OCCCO)cc2)O[C@H]1c1ccccc1` belongs -4.75; to `C=CCOC(=O)[C@@H]1[C@H]2C(=O)O[C@H](c3ccccc3)[C@H](c3ccccc3)N2[C@H](c2ccc(OCCOC(=O)[C@@H]3C[C@@H]4C(=O)N[C@@H](CC(C)C)C(=O)N4[C@@H]3c3ccc(O)cc3)cc2)[C@@]12C(=O)Nc1ccc(I)cc12`, 0.374; to `CN1C2C=C(c3ccc(CO)cc3)C(C3C(=O)N(C(N)=O)C(=O)C32)C1C1CC1` (stereo unspecified), -6.63.
The figure for `CC(C)(C)OC(=O)CC[C@@]1(C(=O)N2CCOCC2)N=C(c2ccc(OCCCO)cc2)O[C@@H]1c1ccccc1CN=[N+]=[N-]` is -4.94; for `COCCOC(=O)N1C(=O)[C@@]2(c3cc(C#CCCO)ccc31)[C@H](c1ccc(O)cc1)N1[C@H](c3ccccc3)[C@H](c3ccccc3)OC(=O)[C@H]1[C@@H]2C(=O)NC[C@H](O)c1ccccc1` it is -2.51.
To `COC(=O)[C@@]1(Cc2ccc(F)cc2)[C@H]2c3cc(C(=O)N4CCCC4)n(Cc4ccc(OC(F)(F)F)cc4)c3C[C@H]2CN1C(=O)c1ccccc1` belongs -3.8; to `COc1cccc(C)c1NC(=O)O[C@H]1[C@H](OC(=O)Nc2ccccc2-c2ccccc2)[C@@H](OC(=O)Nc2ccccc2-c2ccccc2)[C@@H](OC)O[C@@H]1CO`, -3.57.
As for `COCCOC(=O)N1C(=O)[C@@]2(c3cc(C#CC4=CCCCC4)ccc31)[C@H](c1ccc(O)cc1)N1[C@H](c3ccccc3)[C@H](c3ccccc3)OC(=O)[C@H]1[C@@H]2C(=O)N1CCc2cc(OC)c(OC)cc2C1`, the z-score was 0.0698.
Turning to `C=C(CCCC)C(=O)CC[C@@H](OC(C)=O)c1ccc(OCCO)cc1`, the z-score was -5.09.
To `CC(C)(C)OC(=O)CC[C@]1(C(=O)N2CCOCC2)COC(c2ccc(OCCCO)cc2)=N1` belongs -3.78.
The figure for `CC1CC/C=C\[C@H]2OC34C=CCN(CCN5CCOCC5)C(=O)[C@H]3N(C(CO)C(C)C)C(=O)[C@@H]4C2C(=O)O1` (stereo partly specified) is -7.
`C[C@@]1([C@@H](NS(=O)(=O)c2cccc3cccnc23)c2ccc(-c3ccccc3)cc2)C[C@H]1C1CCCCC1`: the z-score was 2.32.
Regarding `COc1ccc(CCNC(=O)[C@@]2(c3ccc([N+](=O)[O-])cc3)CC(=O)N(C3CCCCC3)[C@@H]2c2ccc(CO)cc2I)cc1`, the z-score was -3.27.
To `CCOC(=O)C[C@H]1[C@H](OC(=O)c2ccc(-c3ccccc3)cc2)[C@@H](NC(=O)c2ccc(-c3ccccc3)cc2)c2cc(OCCCO)ccc2N1C(=O)c1ccccc1` belongs -1.22.
Take `CCCCC(=C=CC[C@H](O)c1ccccc1OCCO)CCO`: the z-score was -3.54.
On to `CC1C2C(CCCO)=CC(C3C(=O)N(C)C(=O)C23)N1Cc1cccc(OC(F)(F)F)c1` (stereo unspecified), for which the z-score was -7.46.
To `C[C@]1(C(=O)O)c2ccccc2C(=O)N(Cc2cc(C(F)(F)F)cc(C(F)(F)F)c2)[C@H]1c1ccc(CO)cc1` belongs -2.61; to `OCCCc1cc[n+](Cc2cc3c(cc2Br)OCO3)cc1`, -2.45.
With `COc1cc(Cc2cc3c(c(CCc4ccccc4)n2)[Si](C(C)C)(C(C)C)O[C@H]3c2ccccc2)cc(OC)c1OC`, the z-score was -5.59.
For `O=C1C2C=CC(C(O)C(c3ccccc3)c3ccccc3)N(Nc3ccccc3F)C2C(=O)N1c1ccccc1` (stereo unspecified), the z-score is -2.65.
Regarding `[N-]=[N+]=NCc1ccccc1[C@H]1OC(c2ccc(OCCCO)cc2)=N[C@@]1(CCS(=O)(=O)c1ccccc1)C(=O)NCCN1CCOCC1`, the z-score was -2.67.
Turning to `COc1ccc(C(=O)Nc2ccc(CN3C(=O)[C@@]4(O[C@@H](CC(=O)N(CCO)Cc5ccccc5)[C@H]([Si](C)(C)c5ccc(OC)cc5)[C@H]4C)c4ccccc43)cc2)cc1`, the z-score was -1.31.
With `COc1ccc(C(=O)Nc2cccc(CN3C(=O)[C@]4(O[C@H](CC(=O)N(CCO)Cc5ccccc5)[C@@H]([Si](C)(C)c5ccc(OC)cc5)[C@@H]4C)c4ccccc43)c2)cc1`, the z-score was -0.179.
The figure for `C=CC[C@]1(C(=O)NCC(O)CO)N=C(c2ccc(OCCCO)cc2)O[C@H]1c1ccccc1CN=[N+]=[N-]` (stereo partly specified) is -3.62; for `O=C1C2C=CC(C(O)C3CC=CCC3)N(Nc3ccc([N+](=O)[O-])cc3)C2C(=O)N1c1ccccc1` (stereo unspecified) it is -3.86.
As to `CCCCN1CC=CC23O[C@@H]4C=CCCOC(=O)C4[C@H]2C(=O)N(CCO)[C@@H]3C1=O` (stereo partly specified), the z-score was -4.53.
As to `COc1ccc([Si](C)(C)[C@@H]2[C@@H](CC(=O)N3Cc4ccccc4C[C@H]3CO)O[C@]3(C(=O)N(Cc4ccc(I)cc4)c4ccccc43)[C@H]2C)cc1`, the z-score was -2.35.
